High-throughput results (PubChem BioAssay)
KAT2A inh: inhibitors of human GCN5L2 histone acetyltransferase | Q92830 | GCN5L2 HAT assay, ThioGlo1 CoA-SH fluorescence | Potency, µM (series often up to 58.9 µM), hits mostly inhibitors | hit rate 0.21% among 390,000
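Compounds, pin-transferred from DMSO stocks, meet 20nM GCN5L2 for 15 min before the reaction begins with H3(1-25) peptide (75uM) and acetyl-CoA (70uM). Thiol-reactive ThioGlo1 reports CoA release over 20 min at room temperature.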
TDP1 block: blocks human tyrosyl-DNA phosphodiesterase 1; Q9NUW8; recombinant TDP1, AlphaScreen DNA substrate cleavage; Potency, µM (series often up to 130 µM), hits mostly inhibitors; hit rate 0.28% among 350,000; AID 485290; further: nearly all actives have a fitted effect of over 40% in size
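AlphaScreen read-out: signal falls as enzyme removes the 3' tyrosine-FITC from a 5'-biotinylated DNA oligo (15 nM, 5 min, RT). Enzyme was E. coli-made recombinant Tdp1 at 1 nM, exposed to compound for 15 min beforehand; beads 10 ug/ml, 10 min.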
BLM inh-1: Bloom syndrome helicase (human) inhibition; P54132; Potency, µM (series often up to 56.1 µM), usual class: inhibitors; recombinant BLM DNA unwinding, fluorescence dequenching; AID 2528; hit rate 0.2% among 350,000; further: nearly all actives have a fitted effect of over 35% in size
RECQ1 inh-1: RECQ1 (human) helicase inhibition. hit rate 0.54% among 240,000. Potency, µM (series often up to 57.3 µM), most hits filed as inhibitors. P46063. RECQ1 DNA unwinding, red fluorescence kinetic read; further: nearly all actives have a fitted effect of over 30% in size
Target sequence (P46063 whole entry, looked up): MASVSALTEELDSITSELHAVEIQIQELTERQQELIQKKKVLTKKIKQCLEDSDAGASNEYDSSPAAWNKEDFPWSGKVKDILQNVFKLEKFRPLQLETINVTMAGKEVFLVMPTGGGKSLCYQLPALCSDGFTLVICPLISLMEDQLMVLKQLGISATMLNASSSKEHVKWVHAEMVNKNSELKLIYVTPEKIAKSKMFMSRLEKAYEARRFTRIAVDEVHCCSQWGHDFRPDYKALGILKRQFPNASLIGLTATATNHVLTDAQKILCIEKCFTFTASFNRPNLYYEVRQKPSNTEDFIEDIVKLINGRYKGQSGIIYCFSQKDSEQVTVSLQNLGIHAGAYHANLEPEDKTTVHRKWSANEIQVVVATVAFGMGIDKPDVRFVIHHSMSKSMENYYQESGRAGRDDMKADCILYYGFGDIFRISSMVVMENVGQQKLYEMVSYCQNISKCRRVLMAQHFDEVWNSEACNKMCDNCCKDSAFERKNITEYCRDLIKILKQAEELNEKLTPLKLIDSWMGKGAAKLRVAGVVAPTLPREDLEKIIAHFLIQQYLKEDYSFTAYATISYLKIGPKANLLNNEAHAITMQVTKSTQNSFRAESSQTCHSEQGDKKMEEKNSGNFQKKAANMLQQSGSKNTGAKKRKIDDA
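RECQ1T1 50 nM; forked duplex (20 bp + 30-nt ss tails) 200 nM, ATP 2 mM final; pH 8.0, 2 mM MgCl2, 2.5 ug/ml poly(dI-dC); 15 min compound preincubation; discontinuous kinetic read over 2 h at RT.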
APE1 inh-1: blocks human APE1 abasic DNA cleavage; AID 2517; P27695; recombinant APE1, TAMRA/BHQ-2 abasic DNA cleavage fluorescence; Potency, µM (doses to about 65.8 µM), actives largely listed as inhibitors; hit rate 0.35% among 350,000; further: nearly all actives have a fitted effect of over 55% in size
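Activity was derived from the fluorescence gain between first and third kinetic reads (60 s intervals, ex 525/em 598 nm) after 50 nM THF-abasic TAMRA/BHQ-2 duplex was added to 0.75 nM APE1 preincubated 15 min with compound.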
DNA dye displace: displaces fluorescent dye from DNA, flagging APE1 artifacts; shares compounds with APE1 inh-1; hit rate 7% among 480; AID 2564; Potency, µM (titrated, usually from 28.5 µM), most hits filed as inhibitors; DNA fluorescent dye displacement counterscreen, fluorescence;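 further: loss of thiazole orange fluorescence as the dye is displaced from duplex DNA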
EndoIV counter: Endo IV (E. coli) inhibition counter-screen. shares compounds with APE1 inh-1. E. coli Endo IV, fluorogenic AP-site DNA cleavage. hit rate 4% among 560. Potency, µM (doses to about 27.1 µM), actives largely listed as inhibitors
APE1 inh-2: APE1 (human) endonuclease inhibition, confirmation. shares compounds with APE1 inh-1. purified APE1, fluorogenic abasic-site DNA cleavage. Potency, µM (series often up to 57.1 µM), most hits filed as inhibitors. hit rate 44% among 750; further: nearly all actives have a fitted effect of over 30% in size
APE1 FP: displaces DNA from human APE1 in FP assay. hit rate 7% among 480. APE1 binding to TAMRA-labelled double-stranded DNA, fluorescence polarization displacement. Potency, µM (series often up to 28.5 µM), hits mostly inhibitors. shares compounds with APE1 inh-1
BLM inh-2: confirmation of inhibitors of human Bloom syndrome helicase BLM; shares compounds with BLM inh-1; BLM DNA unwinding, fluorescence quenching, biochemical; Potency, µM, actives largely listed as inhibitors; hit rate 40% among 220; AID 2585;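 further: strand separation dequenches TAMRA so unwinding raises red fluorescence; series mostly up to about 69 µM; nearly all actives have a fitted effect of over 45% in size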
RECQ1 inh conf: confirmation of human RECQ1 helicase inhibitors | shares compounds with RECQ1 inh-1 | RECQ1 helicase DNA unwinding, fluorescence | Potency, µM (series often up to 229 µM), usual class: inhibitors | hit rate 28% among 610 | AID 2708; further: nearly all actives have a fitted effect of over 45% in size
ADP FP counter: displaces ADP in a fluorescence polarization counter-screen for RECQ1 hits. shares compounds with RECQ1 inh-1. ADP fluorescence polarization displacement counterscreen. Potency, µM (doses to about 228 µM), actives largely listed as inhibitors. hit rate 27% among 530; further: nearly all actives have a fitted effect of over 45% in size
RECQ1 inh-2: blocks human RECQ1 DNA unwinding. shares compounds with RECQ1 inh-1. recombinant RECQ1 DNA unwinding, red fluorescence. Potency, µM (series often up to 119 µM), hits mostly inhibitors. hit rate 15% among 1,100; further: nearly all actives have a fitted effect of over 50% in size
Of the large screens only hits and unclear results are named; the others gave an inactive call (follow-up assays come after a bar, where shown); ! = not active in a repeat. An excerpt weighted towards active compounds, which were near 0.87% of everything screened. The call rests on the fitted dose curve; in most records, active means well fitted curve in the direction sought with a large enough effect; inconclusive means small, poorly fitted or top-dose-only effect, or another doubt; inactive means no such curve, though single readings can be large; an effect the other way counts as inactive or inconclusive.

COc1ccc2c(c1)c1c(c(=O)n(Cc3ccccc3)c(=O)n1CC(=O)NCc1ccccc1Cl)n2C	none (no result: RECQ1 inh-1, APE1 inh-1)
COc1ccc(-c2c(O)c3cc(O)cc(O)c3oc2=O)cc1	none
O=c1oc2c(O)c(O)cc3c(=O)oc4c(O)c(O)cc1c4c23	KAT2A inh inconclusive, TDP1 block 0.1µM, BLM inh-1 2µM, RECQ1 inh-1 0.56µM, APE1 inh-1 0.045µM! | DNA dye displace 0.089µM | EndoIV counter inconclusive | APE1 inh-2 0.014µM | APE1 FP 28µM | RECQ1 inh conf inconclusive | ADP FP counter 4.5µM
O=C(Cn1cnc2sc(-c3ccccc3)cc2c1=O)NCc1ccco1	KAT2A inh inconclusive, BLM inh-1 18µM, RECQ1 inh-1 20µM, APE1 inh-1 32µM (no result: TDP1 block) | DNA dye displace inactive | EndoIV counter inactive | APE1 inh-2 8.9µM | APE1 FP inconclusive | BLM inh-2 inconclusive | RECQ1 inh conf 40µM | ADP FP counter inactive
O=C(CSc1nccc(=O)[nH]1)N1N=C2/C(=C/c3ccco3)CCCC2C1c1ccco1 (configuration not stated)	KAT2A inh inconclusive, TDP1 block inconclusive, RECQ1 inh-1 16µM, APE1 inh-1 13µM | DNA dye displace inactive | EndoIV counter inactive | APE1 inh-2 8.9µM | APE1 FP inactive | RECQ1 inh conf inconclusive | ADP FP counter inconclusive | RECQ1 inh-2 inconclusive
CCn1c(SCC(=O)c2ccc(O)c(O)c2)nnc1-c1ccccc1OC	RECQ1 inh-1 14µM, APE1 inh-1 inconclusive | DNA dye displace inactive | EndoIV counter inactive | APE1 inh-2 inconclusive | APE1 FP inactive | RECQ1 inh-2 2µM
O=C(O)Cc1ccc(C(=O)CSc2ccccc2)s1	RECQ1 inh-1 inconclusive, APE1 inh-1 inconclusive (no result: TDP1 block) | DNA dye displace inactive | EndoIV counter inactive | APE1 inh-2 inconclusive | APE1 FP inactive | RECQ1 inh-2 inactive
O=C1[C@H]2[C@H]3[C@H](O)[C@H](O)C/C(=N/OC[C@@H](O)COCc4ccco4)[C@@H]3CC[C@@H]2C(=O)N1c1cccc(Oc2ccccc2)c1	none (no result: KAT2A inh)
O=C1SC(SCc2ccccc2)=N/C1=C\c1ccco1	RECQ1 inh-1 inconclusive, APE1 inh-1 inconclusive (no result: KAT2A inh) | DNA dye displace inconclusive | EndoIV counter inactive | APE1 inh-2 inconclusive | APE1 FP inactive | RECQ1 inh-2 inconclusive
OC[C@H]1O[C@@H](n2cnc3c(Nc4ccccc4)ncnc32)[C@H](O)[C@H]1O	none (no result: KAT2A inh, BLM inh-1)
Cc1nc(N2CCOCC2)c2nc(-c3ccccc3)n(CCN3CCCC3)c2n1	none (no result: KAT2A inh)
CC(C)(C)OC(=O)NCC(=O)NNC(=O)c1cc2ccccc2[nH]1	none (no result: KAT2A inh, BLM inh-1, RECQ1 inh-1, APE1 inh-1)
CCSc1nnc(NC(=O)CN2C(=O)C3CC=CCC3C2=O)s1 (configuration not stated)	none
Cc1nc(N2CCOCC2)c2c(C(=O)N(C)Cc3ccccc3)c(C)oc2n1	none (no result: RECQ1 inh-1, APE1 inh-1)
O=C(Nc1nc(-c2ccco2)c(-c2ccco2)s1)C1CC(=O)N(c2ccc3c(c2)OCCO3)C1 (configuration not stated)	KAT2A inh inconclusive, TDP1 block inconclusive, BLM inh-1 14µM, RECQ1 inh-1 7.9µM, APE1 inh-1 2.5µM | DNA dye displace 11µM | EndoIV counter inactive | APE1 inh-2 inconclusive | APE1 FP inactive | RECQ1 inh conf 28µM | ADP FP counter 40µM | RECQ1 inh-2 inconclusive
CCCSC1=N/C(=C\C=C\c2ccco2)C(=O)S1	BLM inh-1 20µM, RECQ1 inh-1 7.9µM, APE1 inh-1 4µM (no result: TDP1 block) | DNA dye displace inactive | EndoIV counter inactive | APE1 inh-2 inconclusive | APE1 FP inconclusive | RECQ1 inh conf 32µM | ADP FP counter 13µM | RECQ1 inh-2 inconclusive
CC(=O)Nc1ccc2c(COC(=O)CC3Sc4ccccc4NC3=O)cc(=O)oc2c1 (configuration not stated)	TDP1 block 20µM, RECQ1 inh-1 inconclusive, APE1 inh-1 inconclusive | APE1 inh-2 35µM | RECQ1 inh-2 inconclusive
O=C[C@H](O)[C@@H](O)[C@@H](O)[C@H](O)CO	none (no result: KAT2A inh, TDP1 block, BLM inh-1, RECQ1 inh-1)
O=C1CCCC2=C1C1(CCS(=O)(=O)C1)N=C(Nc1nc3ccccc3o1)N2 (configuration not stated)	none (no result: KAT2A inh, BLM inh-1, RECQ1 inh-1, APE1 inh-1)
Cc1ccc(/C=C2/C(=O)c3ccc(C(=O)O)cc3C2=O)o1	TDP1 block 3.5µM, RECQ1 inh-1 7.1µM, APE1 inh-1 8.9µM | APE1 inh-2 inconclusive | RECQ1 inh conf inactive | ADP FP counter 45µM
O=[N+]([O-])c1c(NCCCO)cc(SCc2ccco2)c2nonc12	none
O=C(OCC1OC(OC(=O)c2cc(O)c(O)c(OC(=O)c3cc(O)c(O)c(O)c3)c2)[C@@H](OC(=O)c2cc(O)c(O)c(OC(=O)c3cc(O)c(O)c(O)c3)c2)C(OC(=O)c2cc(O)c(O)c(OC(=O)c3cc(O)c(O)c(O)c3)c2)C1OC(=O)c1cc(O)c(O)c(OC(=O)c2cc(O)c(O)c(O)c2)c1)c1cc(O)c(O)c(OC(=O)c2cc(O)c(O)c(O)c2)c1 (some centres not stated)	KAT2A inh 3.5µM, BLM inh-1 0.071µM, RECQ1 inh-1 0.032µM (no result: APE1 inh-1) | EndoIV counter 5µM | APE1 inh-2 0.0032µM | RECQ1 inh conf 1.1µM | ADP FP counter inconclusive
NNC(=O)c1cc(O)c(O)c(O)c1	BLM inh-1 inconclusive, RECQ1 inh-1 3.2µM, APE1 inh-1 0.89µM (no result: TDP1 block) | DNA dye displace inactive | EndoIV counter inactive | APE1 inh-2 4µM | APE1 FP inactive | RECQ1 inh conf inactive | ADP FP counter inactive
C=CCn1c(SCC(=O)c2ccc(O)c(O)c2)nnc1-c1cccnc1	KAT2A inh inconclusive, BLM inh-1 inconclusive, RECQ1 inh-1 8.9µM, APE1 inh-1 1.6µM | DNA dye displace inactive | EndoIV counter inactive | APE1 inh-2 2.5µM | APE1 FP inactive | RECQ1 inh-2 3.5µM
C=CCn1c(SCC(=O)c2ccc(O)c(O)c2)nnc1-c1cccc(C)c1	none (no result: BLM inh-1, RECQ1 inh-1)
